The entries come from a sample that favours hits as a whole.
ALOX12 inhib: qHTS Assay for Inhibitors of 12-hLO (12-human lipoxygenase); Polyunsaturated fatty acid lipoxygenase ALOX12 (Homo sapiens), P18054; purified 12-hLO, xylenol orange hydroperoxide absorbance; Potency, µM (highest dose often 57.1 µM), without a hit: at the top dose activity change, negative = inhibition, usual class: inhibitors; hit rate 0.12% among 150,000; AID 1452, 2008; further: nearly all actives have a fitted effect of over 55% in size
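Purified human 12hLO (150 nM), preincubated 15 min with compound, then 40 uM arachidonic acid for 30 min, room temperature, Hepes pH 7.0 with 0.01% Triton X-100. Hydroperoxide detected by ferrous iron/xylenol orange; 573/405 nm absorbance ratio gives reaction progress.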
ALOX15B inhib: qHTS Assay for Inhibitors of 15-hLO-2 (15-human lipoxygenase 2); Potency, µM (highest dose often 57.1 µM), for the others: top-dose activity change, negative = inhibition, usual class: inhibitors; purified 15hLO-2, xylenol orange hydroperoxide absorbance; hit rate 0.56% among 110,000; further: nearly all actives have a fitted effect of over 60% in size
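Purified human 15hLO-2 (50 nM) preincubated 15 min with compound, then 45 uM arachidonic acid for 90 min at RT in 25 mM Hepes pH 7.5, 0.01% Triton X-100. Hydroperoxide detected by Fe-xylenol orange; 573/405 nm absorbance ratio.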
* = called active by the depositor; ? = inconclusive; . = no result shown; [ ] = another dose, or the depositor's remark. The call rests on the fitted dose curve; in most records, active means well fitted curve in the direction sought with a large enough effect; inconclusive means small, poorly fitted or top-dose-only effect, or another doubt; inactive means no such curve, though single readings can be large; an effect the other way counts as inactive or inconclusive. On the % scale 0 is the no-effect control and ±100 the full control effect; potency means the concentration at half of the fitted maximal effect.

SMILES	ALOX12 inhib	ALOX15B inhib
OC[C@@H]1O[C@@H](n2cnc3cncnc32)[C@@H](O)[C@H]1O	3.0%	7.9%
CS(=O)(=O)Nc1cccc(-c2nc(NCCN3CCOCC3)c3ccccc3n2)c1	0.9%	12.8%
NC(=O)CCCCn1ccc(NC(N)=NCC(F)(F)F)n1	1.8%	2.1%
CC(C)CN1CCCC2(CCN(C(=O)c3csnn3)CC2)C1	-2.5%	-7.8%
O=C(O)CC/C=C\C[C@@H]1CO[C@H](c2ccccc2Cl)O[C@@H]1c1ccccc1O	-4.0%	13.0%
O=[N+]([O-])c1ccc(NNC(=S)Nc2ccccc2)cc1	?	3.98µM*
N#C/C(=C/c1ccc(N2CCOCC2)o1)c1nc2ccccc2[nH]1	-5.2%	.
CCCCCCCCCCCCCCCCCC(=O)OCC(C)O (centres undefined)	-0.5%[0.00818 µM]	-2.7%[0.0915 µM]
c1ccc2sc(SN3CCOCC3)nc2c1	-4.0%	20µM*
CCOC(=O)N1CCN(c2c(F)cc3[nH]c(=S)[nH]c3c2Br)CC1	?	12.6µM*
CCOC(=O)N1CCN(c2cc3[nH]c(=S)[nH]c3cc2F)CC1	-3.7%	-22.0%
Fc1ccc2[nH]c3c(N4CCN(c5ccccc5)CC4)ncnc3c2c1	-9.0%	50.9%
O=[N+]([O-])c1ccc(NC(=S)NCCc2ccccc2)cc1	-2.6%	.
O=C(O)c1ccc(N2CCCCC2)cc1	-3.3%	4.7%
Cc1ccc(C(=O)NC(=S)Nc2ccc(NC(=O)c3cccc(Cl)c3)cc2)cc1	2.1%	.
Cn1c(=O)c(-c2ccc(F)cc2)nc2cnc(N3CCOCC3)nc21	.	-4.0%
CCNc1ncc2nc(CCc3ccccc3)c(=O)n(CCOC)c2n1	-1.7%	-1.2%
c1ccc([C@H](c2cccc3c2ccc2ccccc23)[C@H](c2ccccc2)c2cccc3c2ccc2ccccc23)cc1	5.7%[11.4 µM]	-1.0%[11.4 µM]
Cc1nc(-c2ccc(O)c(O)c2)cs1	-16.7%	?
COc1cc2c(cc1OC)-c1cc3nc4ccccc4nc3n1C(C)(C)C2	-22.2%	25.1µM*
CCOC(=O)c1ccc(NC(=S)NCCC2=CCCCC2)cc1	25.1µM*	.
COc1ccccc1-c1cc(-c2ccccc2)nc(SC(C(N)=O)c2ccccc2)c1C#N (centres undefined)	-5.0%	15.8µM*
N#C/C(=C/c1ccc(N2CCCCCC2)o1)c1cccc(F)c1	?	7.94µM*
O=C(NO)c1ccccc1	-4.4%	-9.9%
NCCO	-3.4%	-10.3%
SMILES	ALOX12 inhib	ALOX15B inhib
Nc1ccc(N2CCCCCC2)cc1	-25.7%	12.6µM*
O=C(NC1(O)C(=O)c2ccccc2C1=O)c1ccccc1	-26.4%	25.1µM*
COc1ccccc1-c1cc(N(C)Cc2ccco2)ncn1	.	4.5%
CCOC(=O)c1ccc(NC(=S)NC2CCCC2)cc1	-5.3%	.
Oc1ccc(-c2csc(-c3ccccc3)n2)cc1O	12.6µM*	3.98µM*
CCCCCCCCCCCCCCCC(=O)OCC(O)C1OC(=O)C(O)=C1O (centres undefined)	-1.1%[0.00818 µM]	8.91µM*
NCCCCN	-3.6%	-2.1%
Cc1cc(C(=O)O)ccc1[C@H](N)C(=O)O	-4.3%	8.6%
O=[N+]([O-])c1ccc(Cl)cc1Cl	0.3%	-2.3%
COc1cc(N2CCCC2)c(OC)cc1/C=C(/C#N)c1cccc(F)c1	-19.5%	?
N#C/C(=C\c1ccc(N2CCOCC2)cc1)c1ccccc1	-2.8%	.
COc1ccc(OC)c(/C=N/N(C)c2ccccc2)c1	-25.7%	-20.4%
COc1cc(/C=N/N(C)c2ccccc2)cc(Cl)c1O	?	10µM*
N#C/C(=C\c1ccc(N2CCOCC2)o1)c1ccccc1	-13.6%	10µM*
Cc1cc2c(cc1C)-c1nnc(-c3ccc4ccccc4n3)n1C(C)(C)C2	-2.1%	-3.4%
CCOC(=O)c1ccccc1N/C=C1\CCCC1=O	-7.2%	2.7%
O=c1c(CCc2ccccc2)nc2cncnc2n1Cc1ccccc1Cl	.	-19.9%
c1ccc2sc(N3CCOCC3)nc2c1	1.7%	5.7%
N#C/C(=C/c1ccc(N2CCOCC2)o1)c1ccc(Br)cc1	?	10µM*
Cc1ccc(C(=O)NC(=S)Nc2ccc(Oc3ccc(Cl)cc3)cc2)cc1	-7.6%	12.6µM*
COC(=O)C(Sc1nc(C)cc(C)c1C#N)c1ccccc1 (centres undefined)	-10.7%	-4.7%
COC(=O)c1ccccc1N/C=C1\CCc2c(c(C)nn2-c2ccccn2)C1=O	-20.7%	2.51µM*
OC1(c2cccc(C(F)(F)F)c2)CCN(c2ncnc3c2[nH]c2ccc(F)cc23)CC1	17.8µM*	1.9%

Assay outcomes as filed in PubChem.
